SMILES strings stand for the structures. Among all 360,000 compounds or so, about 10,000 (2.8%) were called active. Not shown: some 4% with an inconclusive outcome. The sample holds actives, similar compounds and a random draw of the others, so the mix is not that of the screen. Unmarked numbers belong to inactive results. Calls come from the whole dose curve; as a rule, active = well fitted inhibition curve with a large enough effect; inconclusive = small, poorly fitted or top-dose-only effect; inactive = flat fitted curve, though single readings scatter.
% is set by controls: 0 for no effect and ±100 for the full control effect; potency is the fitted concentration of half-maximal effect.

Sequence of Serine/threonine-protein kinase PLK1 (Homo sapiens) (P53350 whole entry, looked up, the tested form may be a part): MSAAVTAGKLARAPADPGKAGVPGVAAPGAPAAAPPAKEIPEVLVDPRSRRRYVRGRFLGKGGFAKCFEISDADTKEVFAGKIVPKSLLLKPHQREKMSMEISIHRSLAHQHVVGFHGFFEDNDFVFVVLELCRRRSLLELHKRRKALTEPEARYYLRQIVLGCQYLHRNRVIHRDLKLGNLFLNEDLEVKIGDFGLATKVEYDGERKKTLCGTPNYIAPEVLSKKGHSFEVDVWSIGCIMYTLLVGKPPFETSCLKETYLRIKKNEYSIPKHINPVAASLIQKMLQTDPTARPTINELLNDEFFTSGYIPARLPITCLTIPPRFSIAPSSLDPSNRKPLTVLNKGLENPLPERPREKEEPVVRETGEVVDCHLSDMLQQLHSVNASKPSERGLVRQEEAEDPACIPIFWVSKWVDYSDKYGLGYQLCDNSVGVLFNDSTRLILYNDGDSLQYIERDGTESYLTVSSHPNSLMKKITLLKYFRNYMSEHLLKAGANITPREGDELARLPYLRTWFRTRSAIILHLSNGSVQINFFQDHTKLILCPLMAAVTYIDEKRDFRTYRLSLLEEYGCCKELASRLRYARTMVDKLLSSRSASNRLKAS

The experiment has as its target Serine/threonine-protein kinase PLK1 (Homo sapiens) (UniProt P53350). Kind of experiment: qHTS for Inhibitors of PLK1-PDB (polo-like kinase 1 - polo-box domain): Primary Screen. For max response, negative = inhibition: series mostly up to about 57 µM. Note: nearly all actives have a fitted effect of over 65% in size. To be noted: Plk1 PBD binding of FITC phosphopeptide, fluorescence polarization. The text has this: The polo-like kinase 1 (Plk1) is a member of a conserved subfamily of serine / threonine protein kinases that plays a pivotal roles in cell proliferation. It has a C-terminal non-catalytic region called the polo-box domain (PBD) that plays a crucial role in the subcellular localization of the Plk1. […] Furthermore, depletion of the overexpressed Plk1 by RNAi efficiently induces apoptotic cell death in cancer and reduces tumor growth in mouse xenograft models. Thus, targeting Plk1 is an appealing strategy for anti-cancer therapy. Therefore, this project aimed to screen the Molecular Libraries Small Molecule Repository (MLSMR) using a novel approach to find inhibitors that target the Plk1 PBD instead of the conventional N-terminal catalytic domain. This project employed a fluorescence polarization (FP) assay using a FITC-conjugated phospho-9-mer (p-9-mer) peptide and purified human Plk1 PBD protein. The identified small molecule inhibitors of Plk1 PBD can then further be developed into useful tools for biomedical and clinical research that complements or replaces current relevant disease therapy. NIH Chemical Genomics Center [NCGC] NIH Molecular Libraries Probe Centers Network [MLPCN] MLPCN Grant: MH100728 Assay Submitter (PI): Kyung Lee, NCI
Four microliter of 25 nM FITC-p-9-mer + 60 nM Plk1 PBD in buffer solution (final concentrations 25 nM and 60 nM respectively) or 4 uL of 25 nM FITC-p-9-mer (final concentration 25 nM) in buffer will be dispensed into a 1,536 Greiner medium-binding black solid plate. Small molecules at final concentrations of 18 nM to 57 uM and positive control phospho-9-mer (sequence: Ac-PPLHSpTAI-NH2) at final concentrations 26 nM to 57 uM and phospho-13-mer (sequence: Ac-[…]pTAI-NH2) at final concentrations of 1 nM to 2.3 uM will be pin-transferred (23 nL) to the plate via a Kalypsys pin-tool robotics equipped with a 1,536-pin array. The reaction plate will be centrifuged for 1 min at 1000 rpm and incubated at room temperature for 10 min. The FITC fluorescence signals will be read using the PerkinElmer ViewLux plate reader at 480 / 20 nm excitation and 540 / 20 nm S and P polarization emission wavelengths. Reagent bottles will be kept submerged into 4 °C recirculating chiller bath and all liquid lines will be covered with aluminum foil to minimize degradation. Library plates will be screened starting from the lowest to the highest concentrations to minimize compound carryover. Vehicle only plates, with DMSO being pin-transferred instead of compound solutions, will be included regularly throughout the screen to record any systematic shifts in assay signal.
Turning to `Cc1ccnc(-n2c(C)cc(/C=C3\C(=O)NC(=S)N(C)C3=O)c2C)c1`, the Potency was 2.38 µM (active). Turning to `C=CCN(CC=C)C(=O)Nc1ccc(OCC)cc1`, the max response, negative = inhibition was -8.48%. Regarding `ClC(Cl)(Cl)c1ccccc1`, the max response, negative = inhibition was -9.92%. Consider `O=C1NC(=O)N(Cc2ccco2)C(=O)/C1=C\c1cccn1CCOc1ccccc1`, for which the Potency is 15 µM (active).

For `COc1ccc(-n2c(O)c(C(C)=Nc3ccc4c(c3)CCC4)c(=O)[nH]c2=O)cc1`, the max response, negative = inhibition was 2.28%. `CN(C)CC1CCCCC1=O` (stereo not drawn): the max response, negative = inhibition was -3.76%.

For `C=CCN1C(=O)NC(=O)/C(=C/c2ccc(OCC(=O)Nc3ccc(C)cc3)cc2)C1=O`, the Potency is 8.44 µM (active). With `CCOc1ccc(CN(CCCl)CCCl)cc1C(=O)OC`, the Potency was 26.7 µM (active). In the case of `CC1CCCN1CCC(C(N)=O)(c1ccccc1)c1ccccc1` (stereo not drawn), the max response, negative = inhibition was -4.65%. With `COc1ccc2c(c1)NP(=S)(c1ccccc1)N2` (stereo not drawn), the Potency was 3.36 µM (active). With `CCC(C)(O)C(=O)OC1C(=O)OC2CC3C(C)=CC(=O)C(O)C3(C)C3C4(O)OCC23C1C(C)C4O` (stereo not drawn), the max response, negative = inhibition is -4.99%. With `CCOC(=O)[C@]12Cc3ccccc3[C@H]1N(C1CCCCC1)C(=O)c1cc(OC)ccc12`, the Potency is 10.6 µM (active). As for `CCOC(=O)c1cccc(C2=C(CNC(=O)c3ccncc3)[C@H]3CC[C@@H](C2)N3Cc2ccccc2)c1`, the max response, negative = inhibition was -3.52%.

On to `CCN(CC)C(=O)Oc1ccc(OC(=O)N(CC)CC)cc1`, for which the Potency is 16.8 µM (active). On to `COP(=O)(NS(=O)(=O)c1ccccc1)OC`, for which the max response, negative = inhibition was -7.79%.

Consider `CCN(CC)C(=O)c1ccc(NC(=O)c2cc(-n3cnnc3)ccc2Cl)cc1`, for which the max response, negative = inhibition is -5.96%. `O=C(NCC1=C(c2ccc3ccccc3c2)C[C@@H]2CC[C@H]1N2Cc1ccco1)c1cccs1`: the max response, negative = inhibition is -9.52%.

For the compound `CC(=CCOc1ccc2ccc(=O)oc2c1)C1=CC(=O)C(C)(C)O1`, the max response, negative = inhibition was -1.51%. For `COc1ccccc1OC(=O)c1ccc(C)c(S(=O)(=O)N2CCOCC2)c1`, the max response, negative = inhibition is -17.4%. On the same count and under the same terms, to `COc1ccc(C(=O)C2CCCN(Cc3ccc(C)s3)C2)cc1OC` (stereo not drawn) belongs -12.4%. `COc1cc(C(=O)N2Cc3ccc(Br)cc3-n3nncc3C2)cc(OC)c1OC`: the max response, negative = inhibition is -10%.

Take `O=C1NC(=O)C(C/C=C/c2ccccc2)C(=O)N1`: the max response, negative = inhibition was -29.7%.

Consider `CC/C(=N\NC(=O)c1ccccc1O)c1c(O)n(Cc2ccccc2)c(=O)[nH]c1=O`, for which the Potency was 16.8 µM (active).

With `C[C@H]1CN([C@@H](C)CO)C(=O)CCCn2nncc2CO[C@H]1CN(C)C(=O)Oc1ccccc1`, the max response, negative = inhibition was -3.55%. On to `CCc1nc2ccccc2c(=O)n1-c1cccc(OC)c1`, for which the max response, negative = inhibition was -4.27%.

On to `NCCc1c[nH]c2ccc(O)cc12`, for which the max response, negative = inhibition was -10.9%.

`CCC1(C)CC(CCNCc2ccc(N(C)C)cc2)(c2ccc(F)cc2)CCO1` (stereo not drawn): the max response, negative = inhibition was -1.51%.

For `O=c1[nH]c2ccccc2n1C1CCN(C(c2ccccc2)c2nnnn2Cc2ccccc2)CC1` (stereo not drawn), the max response, negative = inhibition was 3.89%. As for `COc1cc(C(=S)N2CCOCC2)ccc1O`, the Potency is 11.9 µM (active).

Turning to `CCOc1ccc(-c2cc(C)[n+](CCN(CC)CC)c(-c3ccc(OCC)cc3)c2)cc1`, the max response, negative = inhibition was -4.15%.

Take `O=C1NC(=O)N(c2ccccc2)C(=O)/C1=C/c1ccc([N+](=O)[O-])s1`: the Potency was 2.67 µM (active). As for `COCc1cc(OC(=O)N(C)C)nc(-c2ccc(C)c(Cl)c2)n1`, the max response, negative = inhibition was -4.36%. On the same count and under the same terms, the result for `COC(=O)C1=C(c2ccc(Cl)c(C(F)(F)F)c2)C[C@@H]2CC[C@H]1N2C(=O)NC(C)C` reads -9.53%; that for `CCCCC(=O)N/N=C/c1c(O)n(CCC2=CCCCC2)c(=O)[nH]c1=O`, -3.58%.

On to `CN(C)C(=O)Oc1ccc(OCc2cccc[n+]2C)cc1`, for which the max response, negative = inhibition was -4.14%.

For `O=C(O)COc1ccccc1/C=C1\C(=O)NC(=O)N(CCC2=CCCCC2)C1=O`, the Potency was 11.9 µM (active).

Regarding `COc1ccc(-c2nc(CS(=O)CC(=O)N3CCC4(CC3)OCCO4)c(C)o2)cc1` (stereo not drawn), the max response, negative = inhibition was -28%. On the same count and under the same terms, to `CC(C)c1ccc(OCC(=O)N2CCN(C)CC2)c(Br)c1` belongs -13.2%; to `O=C(NC(c1ccc(Cl)cc1)P(=O)(Oc1ccccc1)Oc1ccccc1)OCc1ccccc1` (stereo not drawn), 0.141%; to `CCC(=O)c1ccc(OCC(=O)N2CCN(CC(=O)Nc3ccc(C)cc3)CC2)cc1`, -6.03%. For `O=C(O)C1CSC(c2cccnc2)N1` (stereo not drawn), the max response, negative = inhibition was -10%.

For the compound `COC(=O)C1=C(c2cc3ccccc3o2)C[C@@H]2CC[C@H]1N2C(=O)NC1CCCCC1`, the max response, negative = inhibition was 0.442%. As to `CC(=O)Nc1ccccc1C(=O)OCC(=O)c1cccc2ccccc12`, the max response, negative = inhibition is -5.92%.

Source of the values: PubChem BioAssay AID720504 (National Center for Advancing Translational Sciences (NCATS), 2013).
